# Measured values from the supplement of paper PMC10849652.
# Targets with a hit are over-represented here; the source holds about 7,900 in all. About 0.6% of all pairs of compound and target were hits.
# Compound: Cc1ccc(C(=O)N(CCCN)[C@@H](c2nc3cc(Cl)ccc3c(=O)n2Cc2ccccc2)C(C)C)cc1 [ispinesib]
# Test: log2 fold change, soluble protein after heating vs DMSO (PISA); higher = thermal stabilisation; K562 cells, 10 uM, 30 min; active = over 0.2 and 3.5 SD of the protein, either way, in both replicates (recomputed)
# How it was run: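 K562 cells at 2×10^6 cells/mL were treated for 30 min with 10 μM compound, and aliquots were heated for 3 min over 48°C-58°C before pooling. Extraction used PBS with 0.5% NP-40 at 4°C, and soluble protein was the supernatant after 21,000xg for 90 min, measured by TMTpro 16plex LC-MS/MS with channel sums equalised. Thermal stability values, relative to control samples and from duplicates, are log2 fold changes.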
# Sequence of UniProt Q15759 (Q15759 whole entry, looked up): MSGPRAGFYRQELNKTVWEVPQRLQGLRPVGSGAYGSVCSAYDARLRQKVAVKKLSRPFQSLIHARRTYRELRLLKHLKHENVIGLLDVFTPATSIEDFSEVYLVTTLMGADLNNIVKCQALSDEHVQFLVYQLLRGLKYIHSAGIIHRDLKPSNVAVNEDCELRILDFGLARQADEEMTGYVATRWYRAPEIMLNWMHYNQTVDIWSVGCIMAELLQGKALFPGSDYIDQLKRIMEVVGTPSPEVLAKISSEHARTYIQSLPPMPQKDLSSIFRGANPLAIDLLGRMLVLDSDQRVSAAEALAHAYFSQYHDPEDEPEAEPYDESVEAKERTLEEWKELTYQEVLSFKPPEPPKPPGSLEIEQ
# Sequence of UniProt Q8TDD5 (Q8TDD5 whole entry, looked up): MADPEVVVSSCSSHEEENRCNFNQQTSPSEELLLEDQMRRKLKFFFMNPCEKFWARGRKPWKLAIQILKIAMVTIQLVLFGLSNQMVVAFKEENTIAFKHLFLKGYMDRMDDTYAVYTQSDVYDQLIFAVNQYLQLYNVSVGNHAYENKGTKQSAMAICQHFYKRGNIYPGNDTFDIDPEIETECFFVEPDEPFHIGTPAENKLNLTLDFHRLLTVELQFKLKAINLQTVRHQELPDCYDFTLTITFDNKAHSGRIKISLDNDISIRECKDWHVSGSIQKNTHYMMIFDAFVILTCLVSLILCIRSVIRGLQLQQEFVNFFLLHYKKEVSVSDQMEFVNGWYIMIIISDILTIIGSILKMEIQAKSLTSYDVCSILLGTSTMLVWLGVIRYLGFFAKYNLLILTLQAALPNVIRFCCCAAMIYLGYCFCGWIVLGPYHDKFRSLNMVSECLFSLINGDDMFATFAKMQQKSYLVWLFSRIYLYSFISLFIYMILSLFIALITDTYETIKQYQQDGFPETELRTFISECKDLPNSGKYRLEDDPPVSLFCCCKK
# Sequence of UniProt Q13163 (Q13163 whole entry, looked up): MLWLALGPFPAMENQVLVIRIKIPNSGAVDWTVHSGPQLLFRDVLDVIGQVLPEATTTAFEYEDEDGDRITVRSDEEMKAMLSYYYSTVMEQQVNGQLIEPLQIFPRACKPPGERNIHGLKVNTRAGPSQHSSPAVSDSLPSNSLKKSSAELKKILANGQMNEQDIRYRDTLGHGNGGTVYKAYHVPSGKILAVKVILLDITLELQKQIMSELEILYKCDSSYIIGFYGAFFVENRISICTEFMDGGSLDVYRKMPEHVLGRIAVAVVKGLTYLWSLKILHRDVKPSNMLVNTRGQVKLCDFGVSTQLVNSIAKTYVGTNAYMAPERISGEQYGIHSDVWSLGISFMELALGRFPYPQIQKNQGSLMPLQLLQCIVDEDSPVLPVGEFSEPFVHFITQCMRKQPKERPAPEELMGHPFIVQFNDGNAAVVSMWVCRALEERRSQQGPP
# Sequence of UniProt Q9BQD3 (Q9BQD3 whole entry, looked up): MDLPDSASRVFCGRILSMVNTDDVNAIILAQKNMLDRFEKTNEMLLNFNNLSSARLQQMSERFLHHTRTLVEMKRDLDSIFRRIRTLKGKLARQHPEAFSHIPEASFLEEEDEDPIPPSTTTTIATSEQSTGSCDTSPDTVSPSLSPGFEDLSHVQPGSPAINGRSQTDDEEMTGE
# Sequence of UniProt Q9NUN5 (Q9NUN5 whole entry, looked up): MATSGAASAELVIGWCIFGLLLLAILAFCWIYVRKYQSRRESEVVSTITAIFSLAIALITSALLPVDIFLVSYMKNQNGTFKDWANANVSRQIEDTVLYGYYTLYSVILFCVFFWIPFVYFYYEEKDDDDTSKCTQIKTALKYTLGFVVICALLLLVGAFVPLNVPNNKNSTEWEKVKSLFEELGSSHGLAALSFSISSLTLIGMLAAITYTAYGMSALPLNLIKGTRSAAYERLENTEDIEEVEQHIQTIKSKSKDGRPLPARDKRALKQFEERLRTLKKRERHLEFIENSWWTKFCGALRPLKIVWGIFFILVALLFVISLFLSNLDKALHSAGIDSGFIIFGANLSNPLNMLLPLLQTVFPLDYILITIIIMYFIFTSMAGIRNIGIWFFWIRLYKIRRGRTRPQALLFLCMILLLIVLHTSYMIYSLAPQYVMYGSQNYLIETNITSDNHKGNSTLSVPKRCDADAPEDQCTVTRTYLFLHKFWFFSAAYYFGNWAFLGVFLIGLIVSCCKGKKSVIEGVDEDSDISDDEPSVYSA
# Sequence of UniProt P28290 (P28290 whole entry, looked up): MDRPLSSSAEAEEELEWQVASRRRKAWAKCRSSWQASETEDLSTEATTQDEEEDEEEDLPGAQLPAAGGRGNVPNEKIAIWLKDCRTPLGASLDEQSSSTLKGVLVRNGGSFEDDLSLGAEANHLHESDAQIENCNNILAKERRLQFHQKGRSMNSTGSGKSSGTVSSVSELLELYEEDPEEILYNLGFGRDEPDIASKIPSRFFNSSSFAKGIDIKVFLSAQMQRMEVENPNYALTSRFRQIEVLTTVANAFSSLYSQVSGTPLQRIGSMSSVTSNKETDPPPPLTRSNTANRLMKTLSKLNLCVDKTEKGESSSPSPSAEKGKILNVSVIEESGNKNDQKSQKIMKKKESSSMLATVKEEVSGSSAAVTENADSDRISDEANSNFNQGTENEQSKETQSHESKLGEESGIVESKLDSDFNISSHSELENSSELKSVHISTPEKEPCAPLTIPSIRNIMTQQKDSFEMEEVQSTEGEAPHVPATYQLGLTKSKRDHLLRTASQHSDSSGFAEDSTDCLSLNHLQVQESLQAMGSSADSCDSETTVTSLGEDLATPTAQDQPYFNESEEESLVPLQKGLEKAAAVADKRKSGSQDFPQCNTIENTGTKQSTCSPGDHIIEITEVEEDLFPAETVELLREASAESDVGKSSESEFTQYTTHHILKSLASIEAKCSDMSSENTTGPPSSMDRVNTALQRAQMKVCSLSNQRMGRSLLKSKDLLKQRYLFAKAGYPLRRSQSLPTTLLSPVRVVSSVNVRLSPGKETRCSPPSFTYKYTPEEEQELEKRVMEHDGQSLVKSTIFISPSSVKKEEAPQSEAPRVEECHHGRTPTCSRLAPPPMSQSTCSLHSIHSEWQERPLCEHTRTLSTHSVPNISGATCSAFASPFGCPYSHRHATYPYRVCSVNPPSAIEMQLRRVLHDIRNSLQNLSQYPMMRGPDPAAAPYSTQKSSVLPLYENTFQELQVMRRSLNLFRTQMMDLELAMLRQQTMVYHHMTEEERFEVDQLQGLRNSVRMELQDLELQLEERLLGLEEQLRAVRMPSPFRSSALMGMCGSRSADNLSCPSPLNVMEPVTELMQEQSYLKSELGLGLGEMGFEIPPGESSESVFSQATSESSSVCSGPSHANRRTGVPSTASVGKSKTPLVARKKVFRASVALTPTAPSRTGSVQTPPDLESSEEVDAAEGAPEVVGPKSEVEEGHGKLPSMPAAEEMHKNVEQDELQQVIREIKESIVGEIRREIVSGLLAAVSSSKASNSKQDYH
# Sequence of UniProt Q9Y4K4 (Q9Y4K4 whole entry, looked up): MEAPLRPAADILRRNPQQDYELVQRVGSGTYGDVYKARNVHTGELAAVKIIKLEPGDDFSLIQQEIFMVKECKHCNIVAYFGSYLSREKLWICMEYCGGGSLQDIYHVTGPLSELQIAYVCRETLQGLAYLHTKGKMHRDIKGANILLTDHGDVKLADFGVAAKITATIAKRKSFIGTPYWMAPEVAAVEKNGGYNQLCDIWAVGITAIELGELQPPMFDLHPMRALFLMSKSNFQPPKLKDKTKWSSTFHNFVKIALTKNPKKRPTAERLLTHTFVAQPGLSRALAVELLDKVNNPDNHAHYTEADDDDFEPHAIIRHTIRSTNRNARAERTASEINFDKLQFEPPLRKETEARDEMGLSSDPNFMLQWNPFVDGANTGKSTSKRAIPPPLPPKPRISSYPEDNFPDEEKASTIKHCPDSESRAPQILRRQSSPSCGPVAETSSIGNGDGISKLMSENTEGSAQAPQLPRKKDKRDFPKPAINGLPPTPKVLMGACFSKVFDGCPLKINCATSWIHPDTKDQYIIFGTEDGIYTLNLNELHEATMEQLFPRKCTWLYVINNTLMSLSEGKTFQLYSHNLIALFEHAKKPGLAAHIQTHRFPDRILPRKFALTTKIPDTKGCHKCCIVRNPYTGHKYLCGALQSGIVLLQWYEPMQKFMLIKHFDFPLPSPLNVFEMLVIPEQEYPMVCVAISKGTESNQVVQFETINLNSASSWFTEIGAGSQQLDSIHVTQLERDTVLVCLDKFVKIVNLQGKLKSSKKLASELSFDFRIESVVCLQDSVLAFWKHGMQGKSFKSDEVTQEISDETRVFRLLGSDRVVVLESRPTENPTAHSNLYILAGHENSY
# Sequence of UniProt Q5SW96 (Q5SW96 whole entry, looked up): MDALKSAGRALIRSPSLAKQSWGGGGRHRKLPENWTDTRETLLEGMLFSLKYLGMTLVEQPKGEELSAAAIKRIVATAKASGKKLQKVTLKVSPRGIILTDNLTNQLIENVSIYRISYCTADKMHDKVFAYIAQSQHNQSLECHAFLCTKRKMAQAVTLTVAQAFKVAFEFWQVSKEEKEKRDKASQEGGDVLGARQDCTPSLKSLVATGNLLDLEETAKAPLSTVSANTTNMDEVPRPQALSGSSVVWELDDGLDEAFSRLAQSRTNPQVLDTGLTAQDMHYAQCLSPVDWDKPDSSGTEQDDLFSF
# Sequence of UniProt Q9H3U5 (Q9H3U5 whole entry, looked up): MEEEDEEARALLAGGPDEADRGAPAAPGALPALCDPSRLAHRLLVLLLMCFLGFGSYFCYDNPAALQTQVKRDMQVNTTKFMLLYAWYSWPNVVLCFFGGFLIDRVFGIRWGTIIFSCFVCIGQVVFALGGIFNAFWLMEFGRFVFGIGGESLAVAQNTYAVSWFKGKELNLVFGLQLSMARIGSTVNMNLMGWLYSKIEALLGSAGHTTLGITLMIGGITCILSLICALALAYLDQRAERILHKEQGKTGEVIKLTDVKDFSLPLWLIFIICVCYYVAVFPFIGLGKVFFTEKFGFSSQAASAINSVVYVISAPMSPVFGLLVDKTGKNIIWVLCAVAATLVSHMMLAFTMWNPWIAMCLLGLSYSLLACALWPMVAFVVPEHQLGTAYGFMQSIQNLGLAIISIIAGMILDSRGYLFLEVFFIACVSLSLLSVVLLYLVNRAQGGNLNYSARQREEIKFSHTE
row,Target,log2 fold change
1,ITPRID2 (UniProt P28290),-0.035 (inactive)
2,MCOLN3 (UniProt Q8TDD5),-0.255 (inactive)
3,IKZF1 isoform 2 (UniProt Q13422),-0.034 (inactive)
4,MFSD8 (UniProt Q8NHS3),-0.208 (inactive)
5,IGFBP6 (UniProt P24592),-0.712 (active)
6,MAP2K5 (UniProt Q13163),0.123 (inactive)
7,KIF21A (UniProt H0YI78),-0.041 (inactive)
8,MGRN1 isoform 2 (UniProt O60291),-0.225 (inactive)
9,ITM2C (UniProt Q9NQX7),0.051 (inactive)
10,LRRCC1 (UniProt Q9C099),-0.301 (inactive)
11,KIZ (UniProt Q2M2Z5),-0.047 (inactive)
12,MAP4K5 (UniProt Q9Y4K4),-0.045 (inactive)
13,MFSD1 isoform 6 (UniProt Q9H3U5),-0.367 (active)
14,LMBRD1 (UniProt Q9NUN5),-0.61 (active)
15,KXD1 (UniProt Q9BQD3),-0.078 (inactive)
16,LDLRAP1 (UniProt Q5SW96),-0.088 (inactive)
17,MAP4 isoform 5 (UniProt P27816),-0.042 (inactive)
18,MBLAC1 (UniProt A4D2B0),-0.142 (inactive)
19,MAPK11 (UniProt Q15759),-0.334 (inactive)
20,MAGEA8 (UniProt P43361),-0.034 (inactive)
